Source: PubChem BioAssay AID504339 (National Center for Advancing Translational Sciences (NCATS), 2011)
Out of some 390,000 compounds screened, about 17,000 (4.4%) were called active. Entries that show only a call come without a potency. Inconclusive results (about 8%) are left out. The sample holds actives, similar compounds and a random draw of the others, so the mix is not that of the screen. Unmarked numbers belong to inactive results. The call rests on the fitted dose curve; in most records, active means well fitted inhibition curve with a large enough effect; inconclusive means small, poorly fitted or top-dose-only effect; inactive means no such curve, though single readings can be large or run the other way.

biological target: Lysine-specific demethylase 4A (Homo sapiens) (UniProt O75164); experiment: qHTS Assay for Inhibitors of JMJD2A-Tudor Domain; settings: AlphaScreen JMJD2A-Tudor / H3K4me3 peptide binding; series mostly up to 114 µM; further: nearly all actives have a fitted effect of over 50% in size
Sequence (O75164 whole entry, looked up, the tested form may be a part): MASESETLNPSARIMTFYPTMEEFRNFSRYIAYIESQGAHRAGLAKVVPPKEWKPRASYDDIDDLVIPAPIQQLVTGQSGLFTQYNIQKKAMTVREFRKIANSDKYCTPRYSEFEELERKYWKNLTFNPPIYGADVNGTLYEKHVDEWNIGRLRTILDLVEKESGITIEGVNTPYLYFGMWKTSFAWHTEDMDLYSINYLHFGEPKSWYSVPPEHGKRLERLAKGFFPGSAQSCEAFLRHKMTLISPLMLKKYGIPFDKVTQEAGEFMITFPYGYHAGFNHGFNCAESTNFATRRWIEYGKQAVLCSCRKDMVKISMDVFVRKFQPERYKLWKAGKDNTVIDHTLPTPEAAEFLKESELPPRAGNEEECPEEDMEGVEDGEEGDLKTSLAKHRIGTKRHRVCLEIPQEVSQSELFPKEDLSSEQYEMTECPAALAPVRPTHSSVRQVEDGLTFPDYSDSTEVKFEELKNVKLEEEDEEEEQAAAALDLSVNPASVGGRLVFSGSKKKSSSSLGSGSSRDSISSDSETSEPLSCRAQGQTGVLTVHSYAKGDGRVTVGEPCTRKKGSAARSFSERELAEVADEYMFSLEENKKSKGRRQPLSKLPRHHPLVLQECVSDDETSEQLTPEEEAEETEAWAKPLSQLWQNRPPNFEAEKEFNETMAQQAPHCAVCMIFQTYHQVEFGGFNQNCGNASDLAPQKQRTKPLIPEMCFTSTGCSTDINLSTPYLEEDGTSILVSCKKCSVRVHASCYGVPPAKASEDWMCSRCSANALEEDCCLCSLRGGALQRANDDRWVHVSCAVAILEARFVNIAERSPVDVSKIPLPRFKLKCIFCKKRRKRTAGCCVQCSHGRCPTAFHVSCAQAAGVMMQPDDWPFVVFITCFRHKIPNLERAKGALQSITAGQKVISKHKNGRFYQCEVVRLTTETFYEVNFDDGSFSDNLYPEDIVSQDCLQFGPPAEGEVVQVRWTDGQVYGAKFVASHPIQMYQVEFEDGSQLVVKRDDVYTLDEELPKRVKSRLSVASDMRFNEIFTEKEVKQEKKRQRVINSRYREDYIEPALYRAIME
From the text: JMJD2A is a jumonji-domain-containing lysine demethylase that uses Fe(II) together with 2-OG to effect oxidative demethylation of histones. Methylation is one of many […] modification that affect epigenetic transcription. […] It is proposed that the functions of JmjD2A binding to the histones, is to maintain marks after they are installed and to spread the modifications by […], establishing a self-propagating cycle for rapid methylation over a large area of chromatin. […] Thus, small molecule targeting of the JMJD2A-tudor domain interaction with its target methylhistone mark is expected to enable sophisticated experiments probing the fine regulatory pathways leading to selective demethylation of a given methyllysine locus based on the methylation state of adjacent histone marks. A quantitative high throughput AlphaScreen has been developed to identify small molecule inhibitors based on a protocol published by NCGC and SGC [4].
Although AlphaScreen has significant advantages with its utility in a variety of epigenetic target assays, the primary screening data provided in this deposition should be used with caution due to the prevalence of screening artifacts. The top compound concentration tested was high (>100uM) in this assay, which increases number of actives and potential artifacts. An AlphaScreen counterscreen is highly recommended to be run against any putative actives to eliminate non-specific artifacts. Alternatively, one can use other AlphaScreen assays in PubChem to filter out promiscuous hits.
[1] Lee, J. et al. Distinct binding modes specify the recognition of methylated histone H3K4 and H4K20 by JMJD2A-tudor. Nat Struct Mol Biol. 15(1); 109-11. 2008. PMID: 18084306
[2] Yasgar, et al. Compound Management for Quantitative High-Throughput Screening. JALA. 2008 Apr;13(2):79-89. PMID: 18496600
[3] Inglese, et al. Quantitative high-throughput screening: a titration-based approach that efficiently identifies biological activities in large chemical libraries. Proc Natl Acad Sci. 1;103(31):11473-8. 2006. PMID: 16864780
[4] Quinn et al. A homogeneous method for investigation of methyl-dependent protein-protein interactions in epigenetics. Nucleic Acids Res., 38(2):e11. 2010. PMID: […]
[5] Baell,Holloway. New substructure filters for removal of pan assay interference compounds (PAINS) from screening libraries and for their exclusion in bioassays. J Med Chem. 53(7):2719-40. 2010. PMID: 20131845
NIH Molecular Libraries Probe Production Network [MLPCN]
NIH Chemical Genomics Center [NCGC]
Structural Genomics Consortium (SGC)
To each well of a 1,536w plate, 2ul of JMJD2A-Tudor (final 100nM) and 1ul biotinylated histone peptide methylated at Lys4 [b-H3(1-18)K4me3] (final 50nM) were added in 1x PBS buffer, pH 7.4, containing 0.01% Tween-20, using a nanoliter dispenser. Formation of a protein-peptide complex proceeded at room temperature for 30 min. A Kalypsys pin-tool transferred 23nl of library compound solution in DMSO to each well. Following a 30 min incubation of the protein-peptide complex with compounds at room temperature, a mixture of 40 µg/mL each streptavidin-coated donor and nickel chelate acceptor AlphaScreen beads (final 10 µg/mL) was added in a 1ul dispense for a final volume of 4ul, followed by a brief centrifugation (1000 rpm, 1 min). Plates were incubated protected from the light for 20 min at room temperature. Microplates were then read on an EnVision multilabel plate reader using the 1,536 plate HTS AlphaScreen aperture (excitation time 80 ms, measurement time 240 ms).
Potency means the concentration at half of the fitted maximal effect.

Row | SMILES | Potency | activity change, negative = inhibition
1 | O=C(C1CC(=O)N(C2CCCC2)C1)N1CCC2(CC1)OCCO2 (stereo not drawn) | inactive | –
2 | CCCC[N+]1(C)C2CC(OC(=O)C(CO)c3ccccc3)CC1C1OC12 (stereo not drawn) | inactive | –
3 | CCC/C(=N\O)c1c[nH]c2ccccc12 | inactive | –
4 | Cn1c(O)c(C=NCCN2CCNCC2)c(=O)n(C)c1=O | inactive | –
5 | CN(C)P(=S)(Nc1ccccc1)C(Cl)(Cl)Cl (stereo not drawn) | inactive | –
6 | Cc1ccc(Cn2nnnc2CN2CCC(n3nnc4ccccc43)CC2)cc1 | 50.1 µM (active) | –
7 | CC1CC=CCC12C(=O)NC(=S)NC2=O (stereo not drawn) | inactive | –
8 | CC1CNCCN1c1ccc(Cl)cc1 (stereo not drawn) | inactive | –
9 | CCC(=NCCc1ccccc1)c1c(O)n(C2CCCCC2)c(=O)[nH]c1=O | inactive | –
10 | COC(=O)C1=C(c2ccccc2)C[C@@H]2CC[C@H]1N2C(=O)N1CCCCC1 | inactive | –
11 | CCN1CC2C3CCC(C)(O3)C2C1 (stereo not drawn) | inactive | –
12 | COc1ccccc1N=C1SCCCN1C | 56.2 µM (active) | –
13 | CC=C(C)C(=O)OC1CCN2CC=C(COC(=O)C(O)(C(C)OC)C(C)(C)O)C12 (stereo not drawn) | inactive | –
14 | C=C(C)C1(CCCC)C(=O)NC(=S)NC1=O | inactive | –
15 | CCN1CCN(C(=O)Cc2coc3cc(C)cc(C)c23)CC1 | inactive | –
16 | OC(CNC1CCCCC1)c1ccccc1 (stereo not drawn) | inactive | –
17 | O=P1(Oc2ccccc2)CC(O)C(O)C(COCc2ccccc2)O1 (stereo not drawn) | inactive | –
18 | CCc1cccc2c(C#N)cn(CC(=O)N3CCOCC3)c12 | inactive | –
19 | O=C(Cn1c(=O)n(CC2CS2)c2ccccc21)N1CCCCC1 (stereo not drawn) | inactive | –
20 | COc1ccc(CNCCc2ccc3c(c2)OCO3)c(OC)c1OC | 89.1 µM (active) | –
21 | Nc1ccc(C(=O)N/N=C2/CN3CCC2CC3)cc1 | 89.1 µM (active) | –
22 | COc1ccccc1CN1CCN(C(=O)Cc2ccccc2)CC1 | 2.51 µM (active) | –
23 | COC(=O)C1=C(c2ccc(C(C)=O)cc2)C[C@@H]2CC[C@H]1N2C(=O)NCCNC(C)=O | inactive | –
24 | O=C(c1ccccc1[N+](=O)[O-])N1CCC2(CC1)OCCO2 | inactive | –
25 | Oc1ccc2c3c1OC1[C@H](O)CC[C@@]4(O)[C@@H](C2)N(CC2CC2)CC[C@]314 (stereo partly drawn) | inactive | –

Row | SMILES | Potency | activity change, negative = inhibition
26 | COC1=CC=C2[C@H]3Cc4ccc(OC)c5c4[C@@]2(CCN3C)C1O5 (stereo partly drawn) | inactive | –
27 | C/C(CCc1c[nH]c2ccccc12)=N\O | inactive | –
28 | COC(=O)C1=C(c2ccc(Cl)c(C(F)(F)F)c2)C[C@@H]2CC[C@H]1N2C(=O)NC1CC1 | inactive | –
29 | CCN(CC)CCOC(=O)c1cc2cc(COC)ccc2o1 | 56.2 µM (active) | –
30 | O=C(O)C1CSC(c2cccnc2)N1 (stereo not drawn) | 7.94 µM (active) | –
31 | CC1([N+](=O)[O-])COP(=O)(Nc2ccc(F)cc2)OC1 (stereo not drawn) | inactive | –
32 | c1ccc(CCNC2CCCCCC2)cc1 | 70.8 µM (active) | –
33 | CCN1C(=O)NC(=O)C2(CCCC2)C1=O | inactive | –
34 | Cc1cccc(-n2c(O)c(/C=N/N3CCOCC3)c(=O)[nH]c2=S)c1 | inactive | –
35 | COc1ccccc1-n1c(O)c(C=NC2CC2)c(=O)[nH]c1=O | inactive | –
36 | O=C(N/N=C/c1c(O)n(C2CC2)c(=S)[nH]c1=O)c1ccccc1Cl | 89.1 µM (active) | –
37 | O=C1NC(=O)C(Cc2ccccc2)C(=O)N1 | inactive | –
38 | CNP1(NC)=Nc2nn(-c3ccccc3)c(N)c2C(c2ccccc2)=N1 | inactive | –
39 | CC1CCCN1CCC(C(N)=O)(c1ccccc1)c1ccccc1 (stereo not drawn) | inactive | –
40 | COC(=O)C1=C(c2ccc(F)cc2F)C[C@@H]2CC[C@H]1N2C(=O)NC1CC1 | inactive | –
41 | O=C(Cc1ccc(Cl)cc1)NCCN1CCN(C(=O)Cc2ccc(Cl)cc2)CC1 | inactive | –
42 | O=c1[nH]c(=S)n(C2CC2)c(O)c1/C=N/N1CCOCC1 | inactive | –
43 | CCC(=O)OC(Cc1ccccc1)(c1ccccc1)C(C)CN(C)C (stereo not drawn) | inactive | –
44 | CN(C)C(=O)Oc1cc(OC(=O)N(C)C)cc(C(O)CNC(C)(C)C)c1 (stereo not drawn) | inactive | –
45 | O=C1NC(=O)N(c2ccccc2)C(=O)/C1=C/c1ccc([N+](=O)[O-])s1 | 56.2 µM (active) | –
46 | CCOc1ccc(-c2cc(C)[n+](CCN(CC)CC)c(-c3ccc(OCC)cc3)c2)cc1 | inactive | –
47 | CCC1(C)CC(CCNCc2ccc(N(C)C)cc2)(c2ccc(F)cc2)CCO1 (stereo not drawn) | 44.7 µM (active) | –
48 | CN(C)/C=C(\C=[N+](C)C)c1[nH]ncc1[N+](=O)[O-] | inactive | –
49 | CN(C)C(=O)NC(O)C(Cl)(Cl)Cl (stereo not drawn) | inactive | –
50 | C[C@]12CCCCC1=CC(=O)C1C2CC[C@@]2(C)C1C[C@@H](F)[C@@H]2O (stereo partly drawn) | inactive | –

Row | SMILES | Potency | activity change, negative = inhibition
51 | c1cncc(CNCCc2c[nH]c3ccccc23)c1 | inactive | –
52 | C[C@@]1([C@@H](NP(=O)(c2ccccc2)c2ccccc2)c2ccccc2)C[C@H]1CCO | inactive | –
53 | CCOCCc1c(O)[nH]c(=S)[nH]c1=O | 79.4 µM (active) | –
54 | CCOP(=O)(OCC)C(NC(=O)c1ccc(C)cc1)C(Cl)(Cl)Cl (stereo not drawn) | inactive | –
55 | CC/C(=N\NC(=O)c1ccccc1O)c1c(O)n(Cc2ccccc2)c(=O)[nH]c1=O | – | -0.735% [at 11.4 µM]
56 | C[C@]12CCC3C(CC[C@H]4[C@H](O)[C@H](O)CC[C@]34C)C1CC[C@@H]2O (stereo partly drawn) | inactive | –
57 | Cn1cc(/C=C/c2nc3ccccc3c(=O)n2-c2ccccc2)c2ccccc21 | inactive | –
58 | COc1ccccc1OC(=O)c1ccc(C)c(S(=O)(=O)N2CCOCC2)c1 | inactive | –
59 | O=C(Cc1ccccc1)N1CCN(C2CCCCCC2)CC1 | 79.4 µM (active) | –
60 | c1ccc(CC2CCCCN2)cc1 (stereo not drawn) | inactive | –
61 | CCC(=O)c1ccc(OCC(=O)N2CCN(CC(=O)Nc3ccc(C)cc3)CC2)cc1 | inactive | –
62 | CC(C)c1ccc(-n2c(O)c(/C=N/N3CCOCC3)c(=O)[nH]c2=S)cc1 | inactive | –
63 | c1ccc(C(CN2CCCCC2)c2ccccc2)cc1 | inactive | –
64 | CC12CCC(O)CC1CCC1C2CCC2(C)C(C(=O)CC(O)C(F)(F)F)CCC12 (stereo not drawn) | inactive | –
65 | COc1cccc(OC)c1C(=O)NC(=S)N1C[C@H]2C[C@H](C1)c1cccc(=O)n1C2 | inactive | –
66 | CCCCC(=O)N/N=C/c1c(O)n(-c2ccccc2)c(=O)[nH]c1=O | 79.4 µM (active) | –
67 | CC1CCCCN1Cc1cccnc1 (stereo not drawn) | 8.91 µM (active) | –
68 | Cc1ccc(CN2CCCC(C(=O)c3ccc4c(c3)OCO4)C2)cc1C (stereo not drawn) | – | -17.6% [at 11.4 µM]
69 | O=c1[nH]c(=O)n(-c2ccc(F)cc2)c(O)c1C=NCCN1CCCCC1 | inactive | –
70 | c1cc2c(cc1[C@H]1OC[C@H]3[C@@H]1CO[C@@H]3c1ccc3c(c1)OCO3)OCO2 | inactive | –
71 | S=P(c1ccccc1)(c1ccccc1)c1c(-c2ccccc2)[nH]c2ccccc12 | inactive | –
72 | c1cncc(CNC2=NCCC2)c1 | inactive | –
73 | CCC(=O)CC(c1ccc([N+](=O)[O-])cc1)c1c(O)c2ccccc2oc1=O (stereo not drawn) | inactive | –
